High-throughput results (PubChem BioAssay)
Only some compounds are listed: those with a hit (about 2.2% of all), similar ones and a draw of the others.
IEC-6 tox – cytotoxicity in IEC-6 intestinal epithelial cells, primary screen, cytotoxicity control for KLF5 inhibitor project, cell-based, luminescence. IEC-6 cytotoxicity, luminescence viability. inhibition, % at 5 µM. 0.78% of 290,000 active;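 further: 0% = plate median of test compound wells and 100% = cytotoxic reference compound wells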
aSyn UTR inh – MLPCN primary screen, SNCA 5' untranslated region | AID 1813, 2009 | inhibition, % (tested at 7.5 µM) | alpha-synuclein 5'UTR reporter, inhibitor activity | 0.82% of 300,000 active; in the data active means inhibition above about 60%; inconclusive means no clear call, values can overlap the other calls;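 further: H4 neuroglioblastoma cells stably carrying SNCA 5'UTR luciferase fusion; 0% = DMSO wells and 100% = positive control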
APP 5UTR inh – inhibitors of APP translation via 5'UTR reporter, primary screen, APP 5'UTR luciferase, SH-SY5Y cells; SH-SY5Y APP 5'UTR-luciferase reporter, luminescence; inhibition, % at 2 µM; 0.82% of 190,000 active;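 active means inhibition above a set limit, derived from the sample mean plus 3 SD, cut at about 45% in these data; inconclusive means one replicate passes the limit while the other fails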
BaF3 parental – parental Ba/F3 cell viability inhibition, counter-screen for JAK2V617F inhibitor project, murine pro-B, CellTiter-Glo luminescence; CellTiter-Glo ATP luminescence; inhibition, % at 5.6 µM; 1.1% of 220,000 active; AID 1486, 2009;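 active means inhibition above a per-campaign cutoff, the mean inhibition of all tested compounds plus 3 SD, cut at about 27% in these data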;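 further: 0% = DMSO wells and 100% = JAK Inhibitor I control wells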
Ba/F3 V617F tox – reduced viability of JAK2V617F-dependent Ba/F3 cells, primary screen, JAK2V617F inhibitor project, cell-based, Ba/F3 EpoR-JAK2V617F, luminescence | ATP luminescence | inhibition, % at 5.6 µM | 1.1% of 220,000 active | AID 1446, 2008;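 active means inhibition above the campaign mean plus 3 SD over all tested compounds, cut at about 24% in these data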;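 further: cytokine-independent growth of Ba/F3 cells driven by EpoR plus mutant JAK2; 0% = DMSO-treated cells and 100% = JAK inhibitor I control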
KLF5 inh – KLF5 expression inhibitors, primary screen, DLD-1 cells, luminescence. DLD-1 KLF5 promoter-luciferase reporter. inhibition, % at 5 µM. 0.23% of 290,000 active;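 active means inhibition above a per-plate limit of that plate's mean compound inhibition plus 3 SD, cut at about 60% in these data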;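 further: 0% = DMSO wells and 100% = LY294002 at 200 µM; higher means less KLF5 promoter-driven luciferase light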
IEC-6 tox confirm – cytotoxic compounds in IEC-6 epithelial cells, confirmation, cytotoxicity control, cell-based, luminescence | shares compounds with IEC-6 tox | IEC-6 rat intestinal epithelial viability | inhibition, % at 5 µM | 63% of 1,900 active;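 further: 0% = vehicle and 100% = reference cytotoxic drug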
An asterisk follows results filed as active; ? = inconclusive; . = not tested or not shown. Unless noted, no stated cut-off is given here; in the data, active means inhibition above about 22%; inactive means the rest.

SMILES	IEC-6 tox	aSyn UTR inh	APP 5UTR inh	BaF3 parental	Ba/F3 V617F tox	KLF5 inh	IEC-6 tox confirm
CN(Cc1ccccc1)C1CCCN(C(=O)c2ccc(Cl)s2)C1 (centres undefined)	5	16	.	.	.	-34	.
COc1ccc(CCN(C)c2ncnc3sccc23)cc1OC	-1	11	2	1	5	-14	.
CCC1=Nc2cc(C(=O)NCCCOC)ccc2Sc2ccccc21	88*	74*	95*	79*	77*	48	60*
CCc1nnc(NC(=O)c2ccc(S(=O)(=O)N(CC)Cc3ccccc3)cc2)o1	26*	9	15	6	0	23	2
COCCN(C(=O)COC(=O)C1(c2ccccc2)CC1)c1c(N)n(CC(C)C)c(=O)[nH]c1=O	.	3	.	.	.	.	.
CC(Sc1nnc2ccccn12)C(=O)Nc1ncc(Cl)cc1Cl (centres undefined)	4	-38	-6	-1	3	-46	.
CC(=O)/C(C#N)=C1\NC(=O)C(Cc2ccc(C)c(C)c2)S1 (centres undefined)	78*	5	-30	5	-2	29	50*
CN(Cc1ccco1)C(=O)c1ccc(CNS(=O)(=O)c2ccc3c(c2)C(C)(C)C(=O)N3C)cc1	8	-8	.	.	.	-14	.
Cc1cc(Cl)cc(C)c1OCCn1ccnc1	44*	3	.	.	.	38	14
CCN1CCN(CCNC(=O)c2ccc(/C=C3/Sc4ccccc4N(Cc4ccccc4C)C3=O)cc2)CC1	30*	26	-1	14	7	-71	18
CCC(CC)c1nnc(NC(=O)c2ccc3ccccc3n2)s1	35*	-86	-96	4	-3	2	3
Cc1cccc(OCCN2C(=O)C(=O)c3cc(C)ccc32)c1	79*	-50	93*	84*	86*	-26	56*
CCOc1ccc2nc(NCCO)[nH]c2c1	-3	5	12	4	-1	-4	.
Cc1cccc(C(=O)NNC(=O)C23CC4CC(CC(C4)C2)C3)c1O	37*	-15	.	.	.	-21	5
CCOc1ccc(-n2c(-c3ccc(OC)cc3)c[n+]3c2CCCCC3)cc1	22*	20	7	74*	97*	-16	27*
Cc1ccc2oc(C(=O)NCc3ccc4c(c3)OCO4)c(C)c2c1	48*	32	-17	3	1	-2	-4
CN(Cc1cn(C)nc1-c1ccc(Oc2ccccc2)cc1)CC1COCCO1 (centres undefined)	77*	2	15	102*	98*	5	3
CC(C)(C)c1ccc(C(=O)NNC(=S)NC(=O)c2cccnc2)cc1	30*	60	.	.	.	27	23*
COc1ccc(CNC(=O)CN2CCC(NC(=O)c3ccccc3C)CC2)cc1	-1	15	.	.	.	-2	.
COc1ccccc1/C=N\NC(=O)c1c(C)nc2ccc(Cl)cn12	8	-13	.	.	.	-6	.
Cc1cccn2c(=O)nc(SCC(=O)N3CCC(C)CC3)nc12	.	24	.	.	.	.	.
COC(=O)c1ccc(C2C(C#N)=C(N)Oc3cc(N)ccc32)cc1 (centres undefined)	-3	-4	.	.	.	3	.
CCCOc1c(OC)cccc1C1CC(=O)Nc2cc3c(cc21)OCO3 (centres undefined)	0	-3	9	1	0	-4	.
CC1=C(C(=O)OCc2ccc3c(c2)OCO3)C(c2ccc(Cl)cc2)NC(=O)N1 (centres undefined)	82*	41	78*	76*	74*	54	72*
COc1ccc(OC)c(NC(=O)Cc2coc3ccc(C)cc23)c1	-2	26	6	5	2	-24	.
SMILES	IEC-6 tox	aSyn UTR inh	APP 5UTR inh	BaF3 parental	Ba/F3 V617F tox	KLF5 inh	IEC-6 tox confirm
Cc1cc(N)n2ncc(-c3ccc(Cl)cc3)c2n1	25*	-52	-96	-2	1	-21	26*
O=c1c2oc3ccccc3c2ncn1Cc1ccccc1Cl	37*	-9	0	5	2	-18	26*
COC(=O)Nc1ccc(S(=O)(=O)N2c3ccccc3CCC2C)cc1 (centres undefined)	48*	27	61*	41*	57*	31	53*
N#CC1=C(N)Oc2ccc3ccccc3c2C1c1cccnc1 (centres undefined)	55*	?	54*	34*	53*	47	48*
O=C(O)COCC(=O)N1CCc2c([nH]c3ccccc23)C1C(F)(F)F (centres undefined)	4	8	.	.	.	-9	.
C1=Nc2c(NCc3ccccc3)ncnc2Oc2ccccc21	26*	37	-13	12	4	-40	24*
